Laboratory results: the supplement of paper PMC4166925
± gives the standard deviation of the averaged measurements. In all, about 33,000 sequences were measured (“E-score (dimensionless, -0.5 to 0.5)”: median about -0.049, highest 2% from about 0.37 on). This excerpt belongs to a sample that is enriched for the highest values.

tested on: T1, PmTbr T-box DNA-binding domain (GST fusion); assay: PBM E-score of 8-mer (E-score (dimensionless, -0.5 to 0.5)); Tbr is Tbrain of the sea star Patiria miniata (Pm) or the sea urchin Strongylocentrotus purpuratus (Sp); higher = stronger binding preference; settings: the construct has about 5 more residues each side
T1 sequence: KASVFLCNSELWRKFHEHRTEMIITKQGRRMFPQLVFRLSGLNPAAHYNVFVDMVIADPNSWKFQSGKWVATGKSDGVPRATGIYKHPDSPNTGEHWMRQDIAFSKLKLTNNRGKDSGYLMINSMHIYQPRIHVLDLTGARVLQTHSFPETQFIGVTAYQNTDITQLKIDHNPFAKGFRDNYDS
Procedure: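 Universal protein-binding microarray (Agilent AMADID 016060, 60-bp probes with a 35-bp variable region) incubated with 200 nM GST-fused Patiria miniata Tbr T-box DNA-binding domain (residues 272-466) in PBS pH 7.5. Scored for every ungapped 8-mer (given with its reverse complement) by the Universal PBM Analysis Suite as E-score (modified Wilcoxon-Mann-Whitney enrichment, range -0.5 to 0.5; >0.45 counts as bound) and Z-score of median probe intensity. Two replicate arrays (datasets 1 and 2).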
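Further: 200 nM protein in PBS on universal arrays averaged over duplicate arrays.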

Sequence | PBM E-score of 8-mer
GAACACCC | 0.1762 ± 0.00083
CACCTACC | 0.413 ± 0.015
ACTAGTCA | 0.164 ± 0.044
CCGGAGAA | -0.00469 ± 0.1
ATAACACG | 0.325 ± 0.05
AGTCACAC | 0.462 ± 0.0029
ATGAGCAG | -0.0322 ± 0.034
CCTCACAA | 0.155 ± 0.016
CGTACTGA | -0.105 ± 0.017
ACGTGTGA | 0.4818 ± 0.0022
CACGTGAA | 0.176 ± 0.044
AGAGTGCA | 0.0698 ± 0.0037
CTGACGAA | 0.0955 ± 0.048
AAATTAGC | 0.24 ± 0.01
AACCTCTG | -0.151 ± 0.032
ACACCTGA | 0.4657 ± 0.0021
ACACTTAT | 0.387 ± 0.0076
CTGCCACC | 0.265 ± 0.036
CACCCATC | 0.201 ± 0.011
AATGACAT | -0.101 ± 0.054
CGGCAAAA | -0.0622 ± 0.057
ACAGGGCG | 0.0776 ± 0.037
AGTGGCAC | 0.334 ± 0.008
CAGGCGTA | -0.0498 ± 0.043
TCACCTGA | 0.353 ± 0.019

Sequence | PBM E-score of 8-mer
AGTTGGCG | 0.229 ± 0.039
CTCCATTC | -0.243 ± 0.042
GGTCGCAA | 0.205 ± 0.0044
GCTAAGGA | -0.08306 ± 0.00035
CGTGCAAA | 0.11 ± 0.0028
GTGATAAC | 0.406 ± 0.02
GCTGGCAC | 0.234 ± 0.064
AGTTCGCA | 0.378 ± 0.0033
AGTGCTTC | -0.15 ± 0.097
TCTTGCCA | 0.0678 ± 0.023
ATGTCCAG | -0.0643 ± 0.0044
CCGCTACG | -0.186 ± 0.064
GAGCACCA | -0.0664 ± 0.018
AAATTCAC | 0.263 ± 0.021
CTGTGATA | 0.2528 ± 0.0022
AACTAGGC | -0.0964 ± 0.044
AAGTGCCC | -0.143 ± 0.0036
AGTGCTAA | 0.421 ± 0.012
CGCACTAG | 0.167 ± 0.021
TGGTGACA | 0.409 ± 0.01
GGCACCCC | 0.244 ± 0.03
CGTAAACG | 0.0455 ± 0.046
CATTGGGG | -0.0156 ± 0.035
CTGTCAAG | 0.2006 ± 0.0012
TGCGTGAA | 0.3679 ± 0.0033

Sequence | PBM E-score of 8-mer
AACACTCC | 0.288 ± 0.029
GGCGATAA | 0.276 ± 0.048
AATGTCGA | 0.0192 ± 0.036
AACGTGTG | 0.3941 ± 0.0015
CGACTCAG | -0.0525 ± 0.0052
CGTGACTC | 0.0879 ± 0.021
CGTGTGGA | 0.284 ± 0.0037
GCTAGCAA | 0.144 ± 0.015
CGTGTTAA | 0.409 ± 0.029
AGCCTCCT | -0.194 ± 0.057
CGCCAAGC | 0.0166 ± 0.082
GGTAACAA | 0.198 ± 0.056
CGCTATAA | 0.164 ± 0.045
AACCTTCA | -0.149 ± 0.083
AGGCGAGA | 0.401 ± 0.011
CACCTTGC | 0.4191 ± 0.0029
CACGTCCG | 0.26 ± 0.0099
AGTGTCCC | 0.176 ± 0.004
GAGTTACA | 0.0401 ± 0.024
CAGTAGAC | -0.0988 ± 0.05
ACGGTGTA | 0.16 ± 0.0067
ACACATCC | 0.3871 ± 0.0015
GCACCCCA | 0.242 ± 0.0042
AAGGTGGA | -0.0394 ± 0.074
CGGGGTTA | -0.195 ± 0.071

Sequence | PBM E-score of 8-mer
GCCTCACC | 0.0769 ± 0.049
ATTCGCAG | 0.297 ± 0.024
AACACCCT | 0.433 ± 0.017
GCCACACC | 0.394 ± 0.024
CGTTGACA | 0.405 ± 0.0049
CCTGACAC | 0.435 ± 0.0077
CCACGTGC | 0.149 ± 0.013
CGGTCAAA | -0.18 ± 0.0046
CGTGTTAG | 0.354 ± 0.01
GCACGTGC | 0.2695 ± 0.0011
ATACCTTA | 0.0857 ± 0.093
GGCGAATA | 0.0105 ± 0.026
CACCTATC | 0.399 ± 0.0088
CAGACAGC | 0.0475 ± 0.042
GCGTCACA | 0.307 ± 0.014
AAAACATT | -0.0945 ± 0.013
CGGTGTAA | 0.131 ± 0.037
CGTGATAA | 0.251 ± 0.034
CCTTCTCC | -0.0679 ± 0.015
AGACAGGC | -0.103 ± 0.03
ACGGGCGC | 0.0455 ± 0.05
ATCACGCG | 0.334 ± 0.023
GTGTGTGA | 0.41536 ± 0.00023
AGTGTTTC | 0.134 ± 0.066
ACACTTCA | 0.441 ± 0.017

Sequence | PBM E-score of 8-mer
ACGCAGCT | 0.109 ± 0.075
GCGGTTAC | -0.0207 ± 0.021
ACCTCACG | 0.269 ± 0.038
CACACACA | 0.303 ± 0.0096
TACCTGCA | -0.174 ± 0.0055
AACTTAAT | -0.0144 ± 0.063
ATTCAGAG | -0.13 ± 0.0013
TCGGTCCA | -0.365 ± 0.015
CGGCAAAC | -0.0247 ± 0.012
ATAGGTAC | -0.105 ± 0.041
GGTCGCAC | 0.373 ± 0.018
CGCACAAA | 0.00904 ± 0.0019
AGAGCACT | -0.194 ± 0.044
ATTCTGAG | -0.131 ± 0.012
GACATCTC | -0.14 ± 0.016
CAGTGACG | 0.134 ± 0.011
CACGTGTC | 0.385 ± 0.0079
ATACCTGG | 0.139 ± 0.025
ATGGTGTA | 0.104 ± 0.021
CACCTAGA | 0.324 ± 0.028
AAATCTAG | -0.091 ± 0.019
CGCGTCAA | 0.308 ± 0.0074
GTACAGCA | -0.0813 ± 0.032
TACCCATA | -0.104 ± 0.024
ACTGCGAT | 0.107 ± 0.048

Sequence | PBM E-score of 8-mer
GTGTATCA | -0.00951 ± 0.055
CCACACAA | 0.0617 ± 0.024
AGTTGCGG | 0.0771 ± 0.12
ACGTGTCG | 0.385 ± 0.022
CATCAAAC | -0.0906 ± 0.034
ATAGCTCC | -0.134 ± 0.022
CCACGCTA | -0.0567 ± 0.028
CGGAAGGA | -0.209 ± 0.012
ATGTCATA | -0.187 ± 0.0068
AAGTGTTA | 0.467 ± 0.0064
GTCACAAA | 0.118 ± 0.066
CATCTATC | -0.196 ± 0.023
ACGGTGTC | 0.26 ± 0.076
AGTCATAT | -0.234 ± 0.069
GGTGACAC | 0.4691 ± 0.0035
TGTGAAAA | 0.38 ± 0.057
ATACCTAT | -0.0294 ± 0.018
ATCACCCC | 0.289 ± 0.028
GAGGTGAA | 0.294 ± 0.0035
CCCTCTGC | 0.0209 ± 0.072
CTCGTCAC | 0.3943 ± 0.0029
CATGTCAA | -0.00945 ± 0.065
AATCTCTC | -0.0609 ± 0.011
GGTAGAGA | -0.124 ± 0.0055
CCTGGCAC | 0.371 ± 0.019

Sequence | PBM E-score of 8-mer
AGTGCGTA | 0.146 ± 0.048
ATTCGCAC | 0.4784 ± 0.002
CCACTTAC | 0.201 ± 0.0076
AACACCTT | 0.4857 ± 0.0013
ACCACGCG | 0.1217 ± 0.0011
ACTGCTGA | 0.181 ± 0.035
ATCGCACG | 0.34 ± 0.023
GGAAACCA | -0.1389 ± 0.00081
GCCGACAC | 0.382 ± 0.03
ACCCTCAG | 0.0121 ± 0.00031
CACCAGGG | 0.0472 ± 0.096
TGCGTTAA | 0.109 ± 0.017
GCGTGTAA | 0.0292 ± 0.033
TATGAGAA | -0.274 ± 0.048
ACACCCAA | 0.368 ± 0.035
GACCTCGA | -0.0343 ± 0.13
AGTGTGAA | 0.48836 ± 0.00035
CGTGTTTA | 0.0204 ± 0.033
GGGTGTAC | -0.0259 ± 0.052
CTTAGCAA | 0.0581 ± 0.031
AGGGATAA | -0.203 ± 0.032
GGGCGCGA | 0.409 ± 0.02
